Compound activity: PubChem, National Center for Advancing Translational Sciences (NCATS)
Gal4-VP16 FLuc = VP16 counterscreen qHTS for inhibitors of ROR gamma transcriptional activity | Drosophila S2 Gal4-VP16 UAS-luciferase, luminescence, 20 h | Potency, µM (doses to about 53.6 µM), usual class: inhibitors | 3.5% of 310,000 active | AID 2546, 2010;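 further: Gal4-VP16 expression switched on by copper sulfate through the metallothionein promoter; nearly all actives have a fitted effect of over 50% in size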
Giardia kill = Small Molecules that selectively kill Giardia lamblia: qHTS. Giardia lamblia trophozoite viability. 0.15% of 340,000 active. activity change, % at 7.66 µM, hits read low. AID 540267, 2011; in the data active means activity change below about -80%; inconclusive means between about -30% and that limit;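 further: parasites exposed to compound for two days anaerobically before the ATP read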
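Luminescence from cellular ATP indicates surviving trophozoites (100 cells/well) following 48 hrs anaerobic compound treatment at 37 deg C; signal develops 15-30 min at room temperature.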
MCF10A rereplic = A quantitative high throughput screen for small molecules that induce DNA re-replication in MCF 10a normal breast cells. MCF 10A DNA re-replication, Hoechst nuclear intensity, 48 h. Potency, µM (top dose mostly 46.1 µM), actives largely listed as activators. 2.9% of 350,000 active; further: nearly all actives have a fitted effect of over 50% in size
RORgamma inh = qHTS for inhibitors of ROR gamma transcriptional activity; Nuclear receptor ROR-gamma (Mus musculus), P51450; Drosophila S2 Gal4-RORgamma UAS-luciferase reporter, 20 h; Potency, µM (series often up to 53.6 µM), actives largely listed as inhibitors; 5.4% of 310,000 active; AID 2551, 2010; further: nearly all actives have a fitted effect of over 60% in size
Target sequence (P51450 whole entry, looked up, the tested form may be a part): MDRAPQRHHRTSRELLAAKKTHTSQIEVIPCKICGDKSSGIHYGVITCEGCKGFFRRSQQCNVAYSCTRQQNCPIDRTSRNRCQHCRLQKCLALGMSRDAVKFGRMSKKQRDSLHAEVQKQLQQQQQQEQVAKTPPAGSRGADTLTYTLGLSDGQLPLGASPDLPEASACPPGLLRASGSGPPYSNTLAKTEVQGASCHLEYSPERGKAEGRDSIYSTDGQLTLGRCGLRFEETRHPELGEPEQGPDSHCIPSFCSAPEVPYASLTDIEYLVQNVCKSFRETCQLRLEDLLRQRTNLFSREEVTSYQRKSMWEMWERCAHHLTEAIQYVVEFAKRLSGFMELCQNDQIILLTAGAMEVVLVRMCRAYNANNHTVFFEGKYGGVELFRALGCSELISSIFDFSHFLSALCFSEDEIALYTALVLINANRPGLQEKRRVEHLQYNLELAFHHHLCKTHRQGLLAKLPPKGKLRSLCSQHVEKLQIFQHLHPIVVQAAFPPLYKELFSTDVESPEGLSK
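Luciferase reporter read in Schneider cells carrying Gal4-RORγ (mouse) and UAS-Photinus luciferase; cells given compound 1 h before 700 uM copper sulfate induction, then incubated 20 h at ambient temperature.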
SW480 rerep = A quantitative high throughput screen for small molecules that induce DNA re-replication in SW480 colon adenocarcinoma cells. Potency, µM (doses to about 46.1 µM), actives largely listed as activators. SW480 DNA re-replication, Hoechst DNA content imaging, 48 h. 1.8% of 340,000 active; further: nearly all actives have a fitted effect of over 55% in size
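Hoechst fluorescence of nuclei (405 nm excitation, 500-530 nm emission) measured by plate-scanning imager after 48 hr compound exposure at 37 C; re-replication scored as increased number of nuclei with elevated intensity.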
BCR signal inh = qHTS Assay to Find Inhibitors of Chronic Active B-Cell Receptor Signaling. ABC-DLBCL IkBa-CBG/CBR reporter, luminescence ratio, 4 h. Potency, µM (series often up to 46.1 µM), actives largely listed as inhibitors. 0.05% of 340,000 active; active means well fitted inhibition curve with a large enough effect in the signal ratio, with a control signal flat, not every such curve was filed as active; inconclusive means small, poorly fitted or top-dose-only effect, or effect the other way, or a change in a side signal; the % refers to the signal ratio
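Cell line TMD8 (human ABC DLBCL), stably expressing tet-inducible CBG68-IkBa fusion and CBR; IMDM/0.5% FBS; cpd up to 46 uM; dox induction, 4 h, 37C/5% CO2; dual luminescence; green/red ratio; MG132 control.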
Of the large screens only hits and unclear results are named; the others gave an inactive call. Rows were chosen to be rich in hits. Some 8.3% of all compounds tested hit in one or more screens of this group. Unless noted, the call rests on the fitted dose curve; in most records, active means well fitted curve in the direction sought with a large enough effect; inconclusive means small, poorly fitted or top-dose-only effect, or another doubt; inactive means no such curve, though single readings can be large; an effect the other way counts as inactive or inconclusive.

Cc1ccccc1NC(=O)CC1SC(=Nc2ccc(O)cc2)NC1=O (centres undefined)	none
CCn1c(CCNC(=O)c2ccc(C)cc2)n[nH]c1=S	none
CCN(CC)C1CCN(Cc2cn[nH]c2-c2ccc(OC)c(F)c2)C1 (centres undefined)	SW480 rerep 4.1µM
O=C(c1cccc(Cl)c1Cl)N(Cc1ccco1)Cc1cccs1	none (no result: Gal4-VP16 FLuc, MCF10A rereplic, RORgamma inh, SW480 rerep, BCR signal inh)
CCOc1ccc(NS(=O)(=O)c2ccc3[nH]c(=O)[nH]c3c2)cc1	Gal4-VP16 FLuc inconclusive
O=S(=O)(c1ccc(Oc2ccc(F)c(Cl)c2)nc1)N1CCOCC1	BCR signal inh inconclusive (no result: Gal4-VP16 FLuc, RORgamma inh)
CCN(CC)CCNc1nc(-c2ccc(OC)cc2)c(-c2ccc(OC)cc2)s1	RORgamma inh inconclusive
COc1cccc(CN2CCNC(=O)C2CC(=O)N(C)CCc2ccccn2)c1OC (centres undefined)	BCR signal inh inconclusive (no result: Giardia kill, MCF10A rereplic, SW480 rerep)
O=C(CCc1ccccc1)N1N=C(c2ccncc2)CC1(O)C(F)(F)F (centres undefined)	none
CCN(CCCCO)c1nc(C)nc2c1c(C)c(C)n2-c1c(C)cc(C)cc1C	Gal4-VP16 FLuc inconclusive, RORgamma inh 11µM (no result: Giardia kill, MCF10A rereplic, SW480 rerep, BCR signal inh)
O=C(NC1CC(=O)N(c2ccc(Cl)cc2)C1)c1ccc(S(=O)(=O)N2CCCC2)cc1 (centres undefined)	none (no result: Gal4-VP16 FLuc, Giardia kill, MCF10A rereplic, RORgamma inh, SW480 rerep)
CCOC(=O)Nc1nnc(-c2ccccc2OC)s1	RORgamma inh inconclusive
O=c1[nH]c2ccccc2nc1/C=C/c1ccc(F)cc1	MCF10A rereplic 6.5µM, SW480 rerep inconclusive, BCR signal inh inconclusive
CCN(CC)S(=O)(=O)c1ccc(Oc2ccc(S(=O)(=O)N(CC)CC)cc2)cc1	Gal4-VP16 FLuc 7.08µM, RORgamma inh inconclusive, BCR signal inh inconclusive
C/C(=C\c1ccccc1)CN1CCN(Cc2ccc(C)o2)C(CCO)C1 (centres undefined)	BCR signal inh inconclusive
CCN(c1ccccc1)S(=O)(=O)c1ccc(OC)c(NC(=O)CN(C)C)c1	MCF10A rereplic inconclusive
COc1ccc2c(=O)c(OC)c(-c3ccccc3)oc2c1	none (no result: Giardia kill, MCF10A rereplic, SW480 rerep, BCR signal inh)
O=c1[nH]nnc2c1cnn2-c1ccccc1	none (no result: Gal4-VP16 FLuc, RORgamma inh, BCR signal inh)
CCCc1cc(=O)oc2c3c(c4c(c12)OC(C)(C)C=C4)OC(C)C(C)C3O (centres undefined)	Gal4-VP16 FLuc inconclusive, MCF10A rereplic 10.3µM, BCR signal inh inconclusive
S=C(Nc1ccc(Cl)cc1)Nc1cccc2cnccc12	MCF10A rereplic inconclusive
Cc1cc(N2CCN(C)CC2)nc2ccc(NC(=S)N3CCCCCC3)cc12	MCF10A rereplic inconclusive
CC(C)Oc1ccccc1C1CC(=O)Nc2cc3c(cc21)OCCO3 (centres undefined)	Gal4-VP16 FLuc inconclusive, MCF10A rereplic inconclusive, SW480 rerep 1.6µM, BCR signal inh inconclusive
CCN(CC)C(=S)NC(=O)C12CC3CC(CC(C3)C1)C2	Gal4-VP16 FLuc 5µM, RORgamma inh 2.5µM
Cc1cc(OCC(=O)OCC(=O)NCc2cccs2)ccc1Cl	none (no result: Gal4-VP16 FLuc, RORgamma inh)
CCOC(=O)c1cc(-c2ccc(OC)cc2)nc2c1c(C)nn2CCC(N)=S	Gal4-VP16 FLuc inconclusive, MCF10A rereplic inconclusive, RORgamma inh 4.47µM, SW480 rerep inconclusive, BCR signal inh inconclusive
COc1ccc2nc(Nc3ccc4c(c3)OCO4)sc2c1	Gal4-VP16 FLuc inconclusive, BCR signal inh inconclusive
CN1C(=O)[C@H]2[C@@H](C3CC3)N3C(=O)CN(Cc4ccc(-c5ccccc5)cc4)C(=O)[C@@]3(C)[C@H]2C1=O	MCF10A rereplic inconclusive, BCR signal inh inconclusive
O=C(CCCN1C(=O)/C(=C/c2ccccc2Cl)SC1=S)NCCCN1CCOCC1	Gal4-VP16 FLuc 12.6µM, MCF10A rereplic inconclusive, RORgamma inh 5.01µM, SW480 rerep inconclusive, BCR signal inh inconclusive
O=C(CC(Nc1ccccc1)C(=O)O)c1ccccc1 (centres undefined)	Gal4-VP16 FLuc 7.9µM, RORgamma inh 11µM
COC1C(O)C(CO)OC1n1c(Br)nc2c(=O)[nH]c(N)nc21 (centres undefined)	none (no result: Giardia kill, MCF10A rereplic, SW480 rerep, BCR signal inh)
COc1ccccc1C(=O)Nc1nc2ccccc2[nH]1	Gal4-VP16 FLuc 0.501µM, Giardia kill -84.1, RORgamma inh 0.251µM, BCR signal inh inconclusive
Oc1cc(-n2cccn2)c(O)cc1-n1cccn1	Gal4-VP16 FLuc 12.6µM, RORgamma inh inconclusive, BCR signal inh inconclusive
CC(CC(=O)c1cccs1)CC(=O)c1cccs1	MCF10A rereplic 18µM, SW480 rerep 16µM, BCR signal inh inconclusive
CSCCCNC(=S)N1CCc2ccccc2C1	Gal4-VP16 FLuc inconclusive, RORgamma inh 3.5µM
CC(C)(C)c1ccc(C(=O)NCC(=O)OCC(=O)Nc2ccc3c(c2)OCCO3)cc1	none
Cc1cccc2cc(C#N)c(N3CCC(O)CC3)nc12	MCF10A rereplic inconclusive, SW480 rerep inconclusive, BCR signal inh inconclusive
CCC1=NN=C(c2ccc(F)cc2)C(c2c[nH]c3ccccc23)N1O (centres undefined)	Gal4-VP16 FLuc inconclusive
COc1ccc(C(=O)N(CC(=O)Nc2sc(C)c(C)c2C(N)=O)C2CCCC2)cc1	none
CCCCCCCCCCCCCC[n+]1ccc(C)cc1	Gal4-VP16 FLuc 4µM, RORgamma inh inconclusive, SW480 rerep inconclusive (no result: Giardia kill, BCR signal inh)
Oc1c(N=NC(=S)Nc2ccccc2F)c2ccccc2n1Cc1ccccc1	Gal4-VP16 FLuc 3.5µM, MCF10A rereplic inconclusive, RORgamma inh 2.8µM, BCR signal inh inconclusive
CCCOc1ccc(-c2cc(C(=O)NCC3CCCO3)c3ccccc3n2)cc1 (centres undefined)	none
COc1ccc(C)cc1NC(=O)CN(C)S(=O)(=O)c1cnc[nH]1	MCF10A rereplic 23µM, SW480 rerep inconclusive
CCOC(=O)c1c(NC(=O)c2ccncc2)sc(C)c1C	none
CCCCCC(O)CCc1n[nH]c(=S)n1-c1ccccc1 (centres undefined)	RORgamma inh 6.3µM
Cc1ccc(C(=O)NC(C(=O)OCc2cn3cc(Cl)ccc3n2)C(C)C)cc1 (centres undefined)	none (no result: Gal4-VP16 FLuc, RORgamma inh)
Cc1cc(C)n2nc(C(=O)OCC(=O)c3ccccc3)nc2n1	MCF10A rereplic inconclusive, SW480 rerep 8.2µM (no result: Gal4-VP16 FLuc, RORgamma inh)
C=CCn1c(-c2oc3nc(-c4ccccc4)cc(-c4ccccc4)c3c2N)n[nH]c1=S	MCF10A rereplic 7.3µM, RORgamma inh inconclusive, SW480 rerep 8.2µM
CCn1c(SCc2ccccc2Cl)nc2ccccc21	MCF10A rereplic inconclusive, RORgamma inh 10µM
O=C(NC(=S)NCC1CCCO1)c1ccccc1 (centres undefined)	Gal4-VP16 FLuc inconclusive, RORgamma inh inconclusive, BCR signal inh inconclusive (no result: SW480 rerep)
CCCCN(C(=O)c1ccc(N(C)S(=O)(=O)c2ccc(C)cc2)cc1)c1c(N)n(CCCC)c(=O)[nH]c1=O	none (no result: Gal4-VP16 FLuc, RORgamma inh)
CCCCc1nc2cc(C(=O)N3CCCC(OCCC)C3)ccc2o1 (centres undefined)	none
COc1cc(C(=O)O/N=C2\C=CC(=O)C(C)=C2)cc(OC)c1OC	Gal4-VP16 FLuc 5.6µM, MCF10A rereplic inconclusive, RORgamma inh 5µM, SW480 rerep 5.8µM, BCR signal inh inconclusive
CCC(=O)N1c2ccc(S(=O)(=O)N3CCOCC3)cc2CC1C (centres undefined)	none
Nc1nnc(CC(=O)N/N=C/c2ccc(-c3ccccc3Cl)o2)s1	BCR signal inh inconclusive
O=C1/C(=C\c2cccc([N+](=O)[O-])c2O)SC(=S)N1Cc1ccccc1	Gal4-VP16 FLuc 15.8µM
